Bioassay records as filed in PubChem BioAssay.
NPSR antagonist = antagonists of human neuropeptide S receptor cAMP signaling | CHO-NPSR cells, cAMP TR-FRET, antagonist mode | Potency, µM (titrated, usually from 38.3 µM), actives largely listed as inhibitors | 220,000 tested, 1% active | AID 1461; further: nearly all actives have a fitted effect of over 50% in size
Target sequence (Q6W5P4 whole entry, looked up): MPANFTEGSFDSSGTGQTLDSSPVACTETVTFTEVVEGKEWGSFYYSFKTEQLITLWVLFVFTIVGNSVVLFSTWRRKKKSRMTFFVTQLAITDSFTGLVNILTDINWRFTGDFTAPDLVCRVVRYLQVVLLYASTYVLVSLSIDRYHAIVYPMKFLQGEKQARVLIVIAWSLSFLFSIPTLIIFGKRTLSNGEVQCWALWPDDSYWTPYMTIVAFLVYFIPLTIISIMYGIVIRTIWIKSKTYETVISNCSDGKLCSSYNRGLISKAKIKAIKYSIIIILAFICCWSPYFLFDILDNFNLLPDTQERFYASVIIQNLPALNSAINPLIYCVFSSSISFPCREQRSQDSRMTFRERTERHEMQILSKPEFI
HTT ATP protect = cytoprotection in Huntington HTT-Q103 PC12 cell model. PC12 HTT-Q103 induced, cytoprotection, ATP luminescence, 40 h. 230,000 tested, 0.14% active. Potency, µM (series often up to 56.4 µM), most hits filed as activators; further: nearly all actives have a fitted effect of over 45% in size
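Quantitative HTS on tebufenozide-induced (100 nM) PC12 cells expressing HTTQ103 exon 1–GFP; compounds tested as a concentration series; survival measured via cellular ATP.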
LMNA splice mod = LMNA splicing modulation; HeLa LMNA splicing GFP/RFP minigene ratio, 48 h; Potency, µM (doses to about 46.1 µM), hits mostly inhibitors; 200,000 tested, 0.01% active; AID 1487; active means well fitted inhibition curve with a large enough effect in the signal ratio, with a control signal flat, not every such curve was filed as active; inconclusive means small, poorly fitted or top-dose-only effect, or effect the other way, or a change in a side signal; the % refers to the signal ratio
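S3 HeLa cells stably expressing lamin A-EGFP splicing minigene plus DsRed2, 600 cells/well, 48 h compound exposure at 37C. Laser-scanning cytometry; analysed as GFP (500-530 nm)/RFP (575-640 nm) total intensity ratio; 0.5% DMSO vehicle.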
Epigenetic reg = derepresses silenced GFP reporter in murine cells | 280,000 tested, 0.2% active | murine LDR cells, GFP reporter derepression, 30 h | Potency, µM (series often up to 53.9 µM), usual class: activators | AID 1865; further: nearly all actives have a fitted effect of over 60% in size
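Derepression of a silenced CMV-GFP reporter in murine LDR cells is scored by enumerating GFP-positive cells with a laser-scanning microplate cytometer after 30 hours of treatment at 37 C.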
HTT aggregate = mutant huntingtin aggregation inhibition. PC12 HttQ103-GFP aggregates, Acumen cytometry, 40 h. Potency, µM (doses to about 46.1 µM), hits mostly inhibitors. 220,000 tested, 1.1% active. AID 1688; further: nearly all actives have a fitted effect of over 60% in size
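Multiplexed with ATP-based cell death, this channel scores GFP aggregates in PC12 cells expressing inducible HTTex1-Q103-GFP. Induction used 100 nM tebufenozide; compounds were tested in concentration series.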
Large screens that a line does not name were inactive. Compounds with a hit are over-represented: about 1.5% of the library has one in this group of screens. Unless noted, the call rests on the fitted dose curve; in most records, active means well fitted curve in the direction sought with a large enough effect; inconclusive means small, poorly fitted or top-dose-only effect, or another doubt; inactive means no such curve, though single readings can be large; an effect the other way counts as inactive or inconclusive.

O=C(NCc1ccc2c(c1)OCO2)C1CCCN(S(=O)(=O)c2cccnc2)C1 (configuration not stated)	HTT aggregate 32µM
C=CCn1cc(/C=N/Nc2nc3ccccc3[nH]2)c2ccccc21	NPSR antagonist 10µM, LMNA splice mod inconclusive, Epigenetic reg inconclusive
O=C(O)CSCc1cccc2ccccc12	none (no result: NPSR antagonist, LMNA splice mod, Epigenetic reg, HTT aggregate)
COc1ccc(-c2cc(C(C)=O)c(C)n2CCC(=O)Nc2cc(Cl)ccc2C)cc1	LMNA splice mod inconclusive (no result: NPSR antagonist, HTT ATP protect, HTT aggregate)
O=C(N/C(=C/c1ccc(Cl)cc1)c1nc2ccccc2[nH]1)c1ccco1	none
Cn1c(/C=N/Nc2nc3ccccc3[nH]2)nc2ccccc21	HTT aggregate inconclusive (no result: LMNA splice mod)
CCOC(=O)CC1C(=O)NCCN1C(=O)c1cc2c(=O)n3cccc(C)c3nc2s1 (configuration not stated)	none
Cc1ccc(NC(=S)NNc2ncc(C(F)(F)F)cc2Cl)cc1	LMNA splice mod inconclusive
O=C1C(=Cc2cccn2-c2ccccc2)C(=O)c2ccccc21	Epigenetic reg 11µM (no result: HTT ATP protect)
Cc1sc2cc3c(c(C(=O)c4ccccc4)[n+]2c1C)-c1cccc2cccc-3c12	NPSR antagonist inconclusive, LMNA splice mod inconclusive, HTT aggregate 8.91µM (no result: HTT ATP protect)
COc1cc(C2C(C(=O)c3ccc(C)o3)=C(O)C(=O)N2c2cc(C)on2)cc(OC)c1OC (configuration not stated)	none
O=C1/C(=C/c2ccncc2)SC(=S)N1Cc1ccccc1	Epigenetic reg 16µM (no result: LMNA splice mod)
CC(C)(C)OC(=O)N1CCC(c2c(C(=O)N3CCN(C(=O)c4ccco4)CC3)cnn2-c2cccc(F)c2)CC1	none (no result: NPSR antagonist, HTT ATP protect, HTT aggregate)
COc1ccccc1NC(=O)CSc1nc2ccccc2c2nc(-c3ccccc3)nn12	none (no result: NPSR antagonist, HTT ATP protect, HTT aggregate)
CCCn1c(/C=N/Nc2nc3ccccc3[nH]2)nc2ccccc21	NPSR antagonist inconclusive, LMNA splice mod inconclusive, Epigenetic reg inconclusive, HTT aggregate 16µM
CN(C)c1ccc(-n2cccc2/C=C/[N+](=O)[O-])cc1	NPSR antagonist 7.9µM, HTT aggregate 25µM
COc1cc2cc3c(N)c(C(=O)NCc4ccco4)sc3nc2cc1OC	LMNA splice mod inconclusive
CCN(C(=O)CSc1nc2cc(Cl)ccc2c(=O)n1Cc1ccco1)C1CCS(=O)(=O)C1 (configuration not stated)	HTT ATP protect 2.8µM (no result: LMNA splice mod)
COc1cc(/C=C(/C(=O)c2cccs2)c2nc3ccccc3[nH]2)cc(OC)c1O	NPSR antagonist 13µM, LMNA splice mod inconclusive
CC1=C(C#N)C(NC(=O)C2CCCCC2)(C(F)(F)F)C(=O)N1 (configuration not stated)	none
CCOc1ccc(NC(=O)CSc2cn(CC(=O)N3CCOCC3)c3ccccc23)cc1	none (no result: NPSR antagonist, HTT ATP protect, LMNA splice mod, HTT aggregate)
C[C@@H](C[C@@H](O)[C@H](O)C(C)(C)O)[C@@H]1CC[C@]2(C)C3=CC[C@H]4C(C)(C)C(=O)CC[C@]4(C)[C@H]3CC[C@@]12C	HTT aggregate 35µM (no result: HTT ATP protect)
Cn1c(=O)c2cc(S(=O)(=O)N3CCC(c4ccccc4)CC3)ccc2n(C)c1=O	none
CN(C)CCNC(=O)/C(=C/c1ccc(-c2ccc(Cl)cc2)o1)NC(=O)c1ccccc1	LMNA splice mod inconclusive, HTT aggregate 3.2µM
CCC(C)n1c(=S)[nH]c2c(sc3ccc([N+](=O)[O-])cc32)c1=O (configuration not stated)	LMNA splice mod inconclusive, HTT aggregate 10µM
O=C1C(=Cc2cccn2-c2ccc(O)cc2)C(=O)c2ccccc21	Epigenetic reg 22µM
CCc1ccc(C2=NN(CCC(=O)NCCc3ccc(Cl)cc3)C(=O)CC2)cc1	LMNA splice mod inconclusive (no result: NPSR antagonist, HTT ATP protect, HTT aggregate)
Cn1c(=O)c2cc(S(=O)(=O)N3CCOCC3)ccc2n(C)c1=O	HTT ATP protect 16µM
CC(C)(O)CC[C@@H](O)[C@](C)(O)[C@H]1CC[C@@]2(O)C3=CC(=O)[C@@H]4C[C@@H](O)[C@@H](O)C[C@]4(C)C3CC[C@]12C (some centres not stated)	none (no result: LMNA splice mod)
O=C(Nc1ccc2nc(SCC(=O)N3CCOCC3)sc2c1)c1cccc(Br)c1	LMNA splice mod inconclusive (no result: NPSR antagonist, HTT ATP protect, HTT aggregate)
Nc1c(C(=O)Nc2ccccc2F)sc2nc(Cc3ccccc3)cc(C(F)(F)F)c12	NPSR antagonist inconclusive, LMNA splice mod inconclusive, Epigenetic reg 13µM
COc1ccc(CCN2C(=O)C3C4C=CC(C3C2=O)C2C(=O)N(CCc3ccc(OC)c(OC)c3)C(=O)C42)cc1OC (configuration not stated)	LMNA splice mod inconclusive, HTT aggregate 10µM
O=C(O)c1cc(-c2ccc(/C=C3/SC(=S)N(Cc4ccccc4)C3=O)o2)ccc1Cl	NPSR antagonist 10µM (no result: LMNA splice mod)
CNC(=O)c1c(NC(=O)c2ccc(S(=O)(=O)N3CCCc4ccccc43)cc2)sc2c1CCN(C)C2	Epigenetic reg 22µM (no result: LMNA splice mod)
Cc1cc(C)c2c(N)c(C(=O)Nc3ccccc3C(F)(F)F)sc2n1	none (no result: NPSR antagonist, HTT ATP protect, HTT aggregate)
CCOc1ccc(NC(=O)Nc2cc(C(C)C)ccc2C)cc1	none (no result: LMNA splice mod)
Fc1ccc(NC(=S)NNc2ncc(C(F)(F)F)cc2Cl)c(F)c1	LMNA splice mod inconclusive, HTT aggregate 7.9µM
CCc1cccc(NC(=O)C(Cc2ccccc2)NS(=O)(=O)c2ccc3c(c2)oc(=O)n3C)c1 (configuration not stated)	none (no result: NPSR antagonist, HTT ATP protect, LMNA splice mod, HTT aggregate)
